Measured values reported in PubChem BioAssay.
Several values for one entry are separate records, joined by “and”; a condition that tells them apart may be missing. Identical values can stand only once. For some assays here: Results with a measured potency or affinity are listed apart. Activity calls are given as the source filed them. Unless noted, no rule for the calls is given here.

Experiments:
[1] = liver-stage malaria parasite load reduction – cell-based, known kinase inhibitor set, luminescence, hepatoma host viability (AID 624392); settings: Plasmodium liver stage in hepatoma cells, luciferase luminescence, concentration not given here; liver cell % of control: measured here: host liver cell viability; parasite % of control: stronger effect = lower value;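 also: infected cells incubated roughly two days before readout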
[2] = altered dexamethasone sensitivity, NF-kB reporter, cell-based, luciferase, IL-1B stimulus (AID 624486); settings: IL-1B + dexamethasone, luminescence; percent of negative control (+Dex): actives lie on both sides, concentration not given here; z-score: measured here: IL-1B alone, no Dex;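 as to percent of negative control (+Dex): 100% = mean signal of vehicle control wells on the plate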
[3] = molecular target: Cellular tumor antigen p53 (Homo sapiens) (UniProt P04637); assay: GFP-p53 level modulators in HPV16+ cells – imaging, known kinase inhibitor set, EGFP/DsRed ratio (AID 1053116); settings: GFP-p53 stability, stronger effect = higher value; EGFP object count: measured here: GFP-p53 positive objects count;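 also: cells exposed to compounds for 24 h at 37 °C before reading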
[4] = inducers of IRF3 signaling, differentiated THP-1 – cell-based, PMA-stimulated THP-1, luminescence (AID 1053176); settings: PMA-differentiated THP-1, IRF3 reporter luminescence; stronger effect = higher value
[5] = antimalarial activity against Dd2 strain (AID 2302;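 active = growth inhibition above 50% at the single 2 µM test dose, taken to imply half-maximal potency below 2 µM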;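 also: 0% = DMSO untreated growth and 100% = chloroquine plus artemisinin killed control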); settings: P. falciparum Dd2 in RBCs, LDH growth readout, 72 h; at 2 µM; stronger effect = higher value
[6] = human hepatoma cell viability loss – ATP luminescence, cytotoxicity control for P. falciparum antimalarial project, primary screen (AID 2303;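 active = inhibition above 50%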;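 also: 0% = DMSO wells and 100% = digitonin-killed cells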); settings: HepG2 viability, 24-48 h, at 10 µM, stronger effect = higher value
[7] = molecular target: L-lactate dehydrogenase (Plasmodium falciparum (isolate CDC / Honduras)) (UniProt Q27743); assay: PfLDH activity inhibition – cell lysate, 3D7 strain, counter-screen for P. falciparum growth inhibition project (AID 2304);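 also: 0% = vehicle and 100% = reference inhibitor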; settings: P. falciparum 3D7 crude extract, LDH APAD/NBT absorbance; at 2 µM; stronger effect = higher value
[8] = inhibition of 3D7 malaria parasite growth – strain 3D7 (AID 2306);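 also: 0% = DMSO wells and 100% = chloroquine plus artemisinin control wells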; settings: P. falciparum 3D7 erythrocytic growth, LDH absorbance, 72 h; at 2 µM; stronger effect = higher value
[9] = C. elegans survival during P. aeruginosa infection – whole organism (AID 651566);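 also: tested at 14 µM; sign flipped so higher z means a lower ratio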; settings: C. elegans killed by P. aeruginosa, survival ratio
[10] = pro-inflammatory signaling induction in mouse macrophages – cell-based, murine, luminescence (AID 652131); settings: murine macrophage pro-inflammatory reporter, stronger effect = higher value
[11] = molecular target: Calcium-dependent protein kinase 1 (Plasmodium falciparum (isolate 3D7)) (UniProt P62344); assay: PfCDPK1 kinase inhibitors, biochemical, TCAMS library (AID 1159585; cut-off not given, nearly all actives have IC50 up to about 0.98 µM;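 also: inhibitors leave more ATP so luminescence rises with inhibition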); settings: recombinant PfCDPK1, Kinase-Glo ATP depletion luminescence
[12] = molecular target: Plasmodium falciparum protein kinase 6 (PK6, PF3D7_1337100) (UniProt Q8IDW1); assay: PfPK6 kinase inhibitors, biochemical, TCAMS library (AID 1159586); settings: recombinant PfPK6, Kinase-Glo ATP depletion luminescence
[13] = molecular target: Protein kinase 7 (PK7), Plasmodium falciparum 3D7 (PF3D7_0213400) (UniProt Q7YTF7); assay: inhibition of Plasmodium PK7 catalytic activity – biochemical, TCAMS antimalarial set, Kinase-Glo luminescence (AID 1159587); settings: recombinant PfPK7, Kinase-Glo ATP depletion luminescence
[14] = molecular target: Calcium-dependent protein kinase 4 (Plasmodium falciparum (isolate 3D7)) (UniProt Q8IBS5); assay: PfCDPK4 kinase inhibitors, biochemical, TCAMS library (AID 1159588; cut-off not given, nearly all actives have IC50 up to about 0.91 µM); settings: recombinant PfCDPK4, Kinase-Glo ATP depletion luminescence
[15] = MELAS cybrid and Rieske KO viability enhancers – cell-based, MELAS cybrids, Rieske KO mouse fibroblasts, CellTiter-Glo, primary screen (AID 1508586;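 active = mean z-score across replicates of 1.96 or higher in either the MELAS or the Rieske mutant cell line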;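 also: z relative to plate mean and SD of compound and empty wells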); settings: low glucose
[16] = MELAS cybrid survival, CellTiter-Glo 48 h, stronger effect = higher value
[17] = Rieske KO mouse fibroblast survival, CellTiter-Glo 72 h

Cellular tumor antigen p53 (Homo sapiens), sequence (P04637 whole entry, looked up): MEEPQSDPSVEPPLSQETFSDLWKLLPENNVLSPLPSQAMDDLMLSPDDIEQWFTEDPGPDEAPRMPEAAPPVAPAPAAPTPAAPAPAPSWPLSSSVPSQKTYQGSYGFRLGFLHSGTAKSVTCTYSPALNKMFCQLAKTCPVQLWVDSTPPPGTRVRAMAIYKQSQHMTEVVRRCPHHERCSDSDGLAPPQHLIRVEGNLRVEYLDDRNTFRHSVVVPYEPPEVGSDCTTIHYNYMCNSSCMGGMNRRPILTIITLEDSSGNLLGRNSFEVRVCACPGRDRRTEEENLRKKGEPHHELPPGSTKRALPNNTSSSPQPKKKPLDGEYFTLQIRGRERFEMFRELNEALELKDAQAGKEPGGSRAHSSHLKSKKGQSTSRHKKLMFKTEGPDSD
Calcium-dependent protein kinase 1 (Plasmodium falciparum (isolate 3D7)), sequence (P62344 whole entry, looked up): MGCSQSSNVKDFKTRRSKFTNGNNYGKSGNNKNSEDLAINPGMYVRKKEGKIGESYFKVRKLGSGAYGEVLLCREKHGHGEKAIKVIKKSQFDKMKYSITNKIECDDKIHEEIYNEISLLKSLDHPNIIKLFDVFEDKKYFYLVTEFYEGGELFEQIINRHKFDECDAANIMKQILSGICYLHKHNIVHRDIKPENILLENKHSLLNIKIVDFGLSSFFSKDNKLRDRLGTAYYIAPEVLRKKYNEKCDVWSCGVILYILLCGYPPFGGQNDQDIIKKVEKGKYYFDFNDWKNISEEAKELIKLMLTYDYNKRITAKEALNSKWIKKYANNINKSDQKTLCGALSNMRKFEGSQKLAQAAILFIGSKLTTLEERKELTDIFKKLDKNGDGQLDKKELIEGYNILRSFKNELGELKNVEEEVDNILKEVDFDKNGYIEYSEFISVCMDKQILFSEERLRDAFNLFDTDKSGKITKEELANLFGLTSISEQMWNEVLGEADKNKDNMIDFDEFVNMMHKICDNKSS
L-lactate dehydrogenase (Plasmodium falciparum (isolate CDC / Honduras)), sequence (Q27743 whole entry, looked up): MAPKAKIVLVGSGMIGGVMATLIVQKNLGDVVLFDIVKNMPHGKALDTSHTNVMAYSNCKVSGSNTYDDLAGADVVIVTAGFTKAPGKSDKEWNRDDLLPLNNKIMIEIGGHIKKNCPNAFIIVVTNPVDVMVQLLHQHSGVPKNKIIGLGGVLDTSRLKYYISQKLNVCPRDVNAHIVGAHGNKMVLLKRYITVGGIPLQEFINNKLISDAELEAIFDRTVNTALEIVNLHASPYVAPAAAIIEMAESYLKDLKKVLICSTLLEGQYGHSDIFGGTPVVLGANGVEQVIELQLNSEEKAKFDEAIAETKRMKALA
Protein kinase 7 (PK7), Plasmodium falciparum 3D7 (PF3D7_0213400), sequence (Q7YTF7 1-343): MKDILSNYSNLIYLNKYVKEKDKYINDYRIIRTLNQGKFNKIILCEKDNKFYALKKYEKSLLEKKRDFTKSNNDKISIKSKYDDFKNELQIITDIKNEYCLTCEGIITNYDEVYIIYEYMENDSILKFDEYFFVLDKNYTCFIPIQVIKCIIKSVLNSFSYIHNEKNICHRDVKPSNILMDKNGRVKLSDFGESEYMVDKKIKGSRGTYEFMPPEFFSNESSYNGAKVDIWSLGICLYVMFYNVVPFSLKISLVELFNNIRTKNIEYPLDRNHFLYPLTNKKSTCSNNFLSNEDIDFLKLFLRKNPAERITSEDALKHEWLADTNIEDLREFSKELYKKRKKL
Calcium-dependent protein kinase 4 (Plasmodium falciparum (isolate 3D7)), sequence (Q8IBS5 whole entry, looked up): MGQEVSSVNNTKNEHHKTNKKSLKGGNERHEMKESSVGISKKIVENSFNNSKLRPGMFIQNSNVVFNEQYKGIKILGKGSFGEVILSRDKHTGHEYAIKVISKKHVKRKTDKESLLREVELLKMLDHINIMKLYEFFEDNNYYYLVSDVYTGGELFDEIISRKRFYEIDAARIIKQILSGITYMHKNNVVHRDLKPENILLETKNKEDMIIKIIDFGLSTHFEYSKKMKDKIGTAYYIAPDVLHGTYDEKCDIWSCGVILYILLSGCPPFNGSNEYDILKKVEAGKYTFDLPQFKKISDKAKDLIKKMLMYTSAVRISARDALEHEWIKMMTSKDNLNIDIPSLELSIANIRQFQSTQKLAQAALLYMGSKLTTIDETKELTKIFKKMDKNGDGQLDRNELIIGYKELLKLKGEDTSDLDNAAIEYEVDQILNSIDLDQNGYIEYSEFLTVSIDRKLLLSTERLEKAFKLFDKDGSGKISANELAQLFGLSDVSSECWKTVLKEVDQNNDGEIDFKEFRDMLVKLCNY
Plasmodium falciparum protein kinase 6 (PK6, PF3D7_1337100), sequence (Q8IDW1 1-305): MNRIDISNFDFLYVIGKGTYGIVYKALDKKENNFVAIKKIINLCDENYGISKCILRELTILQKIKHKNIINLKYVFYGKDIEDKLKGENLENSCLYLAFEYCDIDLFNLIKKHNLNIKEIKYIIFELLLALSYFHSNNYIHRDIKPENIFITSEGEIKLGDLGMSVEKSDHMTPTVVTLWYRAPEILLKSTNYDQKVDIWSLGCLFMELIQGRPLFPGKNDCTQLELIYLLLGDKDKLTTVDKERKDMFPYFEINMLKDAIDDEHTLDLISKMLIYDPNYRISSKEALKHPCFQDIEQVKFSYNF

CC(CS(C)(=O)=O)Nc1ncc2cc(Oc3ccc(F)cc3F)c(=O)n(C)c2n1 (stereo not given)
liver cell % of control [1]: 125% and 102% | parasite % of control [1]: 49.1% (inactive) and 48.7% (inactive) | percent of negative control (+Dex) [2]: 99.5% (inactive) and 101% (inactive) | z-score [2]: 0.115 and 0.87 | EGFP object count [3]: 5.5 and 3.5 | EGFP/DsRed ratio [3]: 0.387 (inactive) and 0.111 (inactive) | fraction signal [4]: -0.005 (inactive) and -0.0115 (inactive)

O=c1c(Oc2ccc(F)cc2F)cc2cnc(NC3CCOCC3)nc2n1C1CCS(=O)(=O)CC1
liver cell % of control [1]: 120% | parasite % of control [1]: 83.4% (inactive) | percent of negative control (+Dex) [2]: 97% (inactive) | z-score [2]: -0.26 | EGFP object count [3]: 3 | EGFP/DsRed ratio [3]: 0.101 (inactive) | fraction signal [4]: -0.0075 (inactive)

CC(c1ccccc1)C(C(=O)Nc1ccc(I)cc1F)N1C(=O)NC(c2ccc(OCC(O)CO)cc2)C1=O (stereo not given)
liver cell % of control [1]: 85.7% | parasite % of control [1]: 72.5% (inactive) | percent of negative control (+Dex) [2]: 55% (active) | z-score [2]: -3.5 | EGFP object count [3]: 5 | EGFP/DsRed ratio [3]: 0.306 (inactive) | fraction signal [4]: 0.0035 (inactive)

CCOc1ccccc1CCN=C1NC(=O)C(=Cc2ccc3ncccc3c2)S1
liver cell % of control [1]: 106% | parasite % of control [1]: 66% (inactive) | percent of negative control (+Dex) [2]: 90% (inactive) | z-score [2]: -0.335 | EGFP object count [3]: 11.5 | EGFP/DsRed ratio [3]: 0.141 (inactive) | fraction signal [4]: 0.031 (inactive)

COc1cccc(C2=C(c3cn(C)c4ccccc34)C(=O)NC2=O)c1
liver cell % of control [1]: 216% | parasite % of control [1]: 15.4% (inactive) | percent of negative control (+Dex) [2]: 110% (inactive) | z-score [2]: -0.735 | EGFP object count [3]: 9.5 | EGFP/DsRed ratio [3]: 0.204 (inactive) | fraction signal [4]: -0.003 (inactive)

COCC(N=C1NC(=O)C(=Cc2ccc3ncccc3c2)S1)c1ccccc1 (stereo not given)
liver cell % of control [1]: 98.8% | parasite % of control [1]: 49.5% (inactive) | percent of negative control (+Dex) [2]: 98% (inactive) | z-score [2]: 0.145 | EGFP object count [3]: 6.5 | EGFP/DsRed ratio [3]: 0.249 (inactive) | fraction signal [4]: -0.005 (inactive)

Nc1[nH]nc2nc(-c3cccs3)cc(C(F)(F)F)c12
liver cell % of control [1]: 104% | parasite % of control [1]: 41.7% (inactive) | percent of negative control (+Dex) [2]: 73% (active) | z-score [2]: -2.23 | EGFP object count [3]: 4 | EGFP/DsRed ratio [3]: 0.138 (inactive) | fraction signal [4]: -0.0165 (inactive)

CS(=O)(=O)CCNCc1ccc(-c2ccc3ncnc(Nc4ccc(OCc5ccccc5)c(Cl)c4)c3c2)o1
growth inhibition [5]: 76% (active) | inhibition [6]: 4% (inactive) | inhibition [7]: -7% (inactive) | growth inhibition [8]: 101% (active) | liver cell % of control [1]: 113% | parasite % of control [1]: 73.2% (inactive) | percent of negative control (+Dex) [2]: 73.5% (inactive) | z-score [2]: -1.31 | z-score [9]: -0.785 (inactive) | z-score [10]: 2.12 (inactive) | fraction signal [4]: -0.0085 (inactive) | outcome [11]: inactive | outcome [12]: inactive | outcome [13]: inactive | outcome [14]: inactive | z-score [15, 16]: -0.588 (inactive) | z-score [15, 17]: -0.304

COc1ccc2ncn(-c3cc(O[C@H](C)c4ccccc4Cl)c(C(N)=O)s3)c2c1
liver cell % of control [1]: 108% | parasite % of control [1]: 124% (inactive) | percent of negative control (+Dex) [2]: 77.5% (inactive) | z-score [2]: -2.52 | z-score [9]: 0.63 (inactive) | z-score [10]: -1.39 (inactive) | fraction signal [4]: -0.0045 (inactive) | z-score [15, 16]: -0.983 (inactive) | z-score [15, 17]: 0.0827

CCCCCNC(=O)C1CCCN2C(=O)CCC(NC(=O)C(Cc3ccc(OP(=O)(O)O)cc3)NC(C)=O)C(=O)N12 (stereo not given)
liver cell % of control [1]: 106% | parasite % of control [1]: 50.1% (inactive) | percent of negative control (+Dex) [2]: 99% (inactive) | z-score [2]: 0.695 | EGFP object count [3]: 3.5 | EGFP/DsRed ratio [3]: 0.227 (inactive) | fraction signal [4]: -0.007 (inactive)

CN1CCN(CC#Cc2cccc(C(=O)c3cnn(-c4ccc(F)cc4)c3N)c2)CC1
liver cell % of control [1]: 96.5% | parasite % of control [1]: 46.3% (inactive) | percent of negative control (+Dex) [2]: 104% (inactive) | z-score [2]: 0.495 | EGFP object count [3]: 3.5 | EGFP/DsRed ratio [3]: 0.0523 (inactive) | fraction signal [4]: 0.0015 (inactive)

COc1ccc2c(C3=C(c4cn(C)c5ccccc45)C(=O)NC3=O)cn(C)c2c1
liver cell % of control [1]: 79.3% | parasite % of control [1]: 31.4% (inactive) | percent of negative control (+Dex) [2]: 113% (inactive) | z-score [2]: -1.48 | EGFP object count [3]: 66 | EGFP/DsRed ratio [3]: 0.456 (inactive) | fraction signal [4]: -0.007 (inactive)

CNc1ncc2cc(Oc3ccc(F)cc3F)c(=O)n(C)c2n1
liver cell % of control [1]: 109% | parasite % of control [1]: 65.3% (inactive) | percent of negative control (+Dex) [2]: 94.5% (inactive) | z-score [2]: 1.49 | EGFP object count [3]: 2.5 | EGFP/DsRed ratio [3]: 0.0112 (inactive) | fraction signal [4]: -0.001 (inactive)

Cc1nc2sc3c(N)ncnc3c2c(C)c1C
liver cell % of control [1]: 140% | parasite % of control [1]: 42% (inactive) | percent of negative control (+Dex) [2]: 77.5% (inactive) | z-score [2]: -1.64 | EGFP object count [3]: 5 | EGFP/DsRed ratio [3]: 0.308 (inactive) | fraction signal [4]: -0.003 (inactive)

Cn1cc(C2=C(c3c4n(c5ccccc35)CC(CN)C4)C(=O)NC2=O)c2ccccc21 (stereo not given)
liver cell % of control [1]: 97.6% | parasite % of control [1]: 48.9% (inactive) | percent of negative control (+Dex) [2]: 100% (inactive) | z-score [2]: -0.23 | EGFP object count [3]: 6.5 | EGFP/DsRed ratio [3]: 0.00726 (inactive) | fraction signal [4]: -0.005 (inactive)

CN(C)CC1CCn2c(c(C3=C(c4cn(C)c5ccccc45)C(=O)NC3=O)c3ccccc32)C1 (stereo not given)
liver cell % of control [1]: 80.7% and 77.1% | parasite % of control [1]: 27.7% (inactive) and 36.4% (inactive) | percent of negative control (+Dex) [2]: 97% (inactive) and 96.5% (inactive) | z-score [2]: -0.715 and -0.17 | EGFP object count [3]: 13.5 and 7.5 | EGFP/DsRed ratio [3]: 0.0249 (inactive) and 0.0159 (inactive) | fraction signal [4]: -0.0005 (inactive) and -0.0055 (inactive)

Fc1ccc(-c2ncn(C3CCNCC3)c2-c2ccnc(Oc3ccccc3)n2)cc1
liver cell % of control [1]: 73.1% | parasite % of control [1]: 120% (inactive) | percent of negative control (+Dex) [2]: 102% (inactive) | z-score [2]: 0.6 | z-score [9]: 0.255 (inactive) | z-score [10]: 0.32 (inactive) | fraction signal [4]: -0.004 (inactive) | z-score [15, 16]: -0.224 (inactive) | z-score [15, 17]: -0.286

COc1cccc(C2=C(c3cn(C)c4cc(C)ccc34)C(=O)NC2=O)c1
liver cell % of control [1]: 112% | parasite % of control [1]: 29% (inactive) | percent of negative control (+Dex) [2]: 98.5% (inactive) | z-score [2]: -1.5 | EGFP object count [3]: 24 | EGFP/DsRed ratio [3]: 0.336 (inactive) | fraction signal [4]: -0.005 (inactive)
